# PubChem BioAssay
# Calls of active or inactive are those of the source.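 The calls were made as follows, unless noted: active = NADPH fluorescence slope more negative than the mean of all samples by about 3 SD, 99.7% confidence; inactive = the rest.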
# Key:
# [1] = inhibitors of TNFa-induced NFkB p65 translocation, primary screen, imaging, HUVEC, MLSMR starter and 10KST1 sets (AID 438;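 active = inhibition above 20% together with a positive visual image hit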;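 also: compound added about 3h40 before a 20 min TNFalpha stimulation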;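 as to inhibition: signal is the nuclear over cytoplasmic p65 intensity ratio per well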); conditions: HUVEC TNFa-induced p65 nuclear translocation; cell count: measured here: nuclei count (cytotoxicity indicator), at 2.08 µM; inhibition: at 2 µM, stronger effect = higher value, 0% TNFa-plus-vehicle, 100% no-TNFa wells
# [2] = reduction of polyQ htt aggregates in cells – imaging, exon1htt(103Q)mCFP cells, high-content imaging, primary screen (AID 483;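 active = visual image review flags a hit and inhibition of aggregation exceeds 20%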;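 also: compound exposure lasted 3 days before fixation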;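 as to nuclei count: percent of the per-plate median nuclei count of sample wells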); conditions: exon1htt(103Q)mCFP cell line, aggregate imaging, at 2 µM; inhibition of aggregation: stronger effect = higher value; nuclei count: measured here: cell count, toxicity
# [3] = endothelial E-selectin expression blockers – imaging, HUVEC, immunofluorescence, MLSMR starter and 10KST1 sets, primary screen (AID 487;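 active = visually confirmed hit in the image check and inhibition above 20%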;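 as to inhibition: signal is fraction of cell area covered by stained E-selectin grains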;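 as to nuclei count: 100% = median nuclei count of all wells on the same plate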); conditions: HUVEC TNFalpha-induced E-selectin immunofluorescence imaging, at 2 µM; inhibition: stronger effect = higher value; nuclei count: measured here: cell number, toxicity
# [4] = molecular target: Voltage-gated potassium channel subunit beta-2 (Rattus norvegicus) (UniProt P62483); assay: inhibitors of rat Kvbeta2 reductase activity – biochemical, NADPH fluorescence, primary screen (AID 622;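 active = fluorescence slope higher than the sample average by over 3 SD, cut at about -0.22 in these data, passing the limit was not always enough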;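 also: slope of raw intensity against log time taken from 70 to 1610 s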); conditions: recombinant KvBeta, 4-cyanobenzaldehyde reduction, at 10 µM, stronger effect = higher value
# Chain of Voltage-gated potassium channel subunit beta-2 (Rattus norvegicus) (P62483 whole entry, looked up): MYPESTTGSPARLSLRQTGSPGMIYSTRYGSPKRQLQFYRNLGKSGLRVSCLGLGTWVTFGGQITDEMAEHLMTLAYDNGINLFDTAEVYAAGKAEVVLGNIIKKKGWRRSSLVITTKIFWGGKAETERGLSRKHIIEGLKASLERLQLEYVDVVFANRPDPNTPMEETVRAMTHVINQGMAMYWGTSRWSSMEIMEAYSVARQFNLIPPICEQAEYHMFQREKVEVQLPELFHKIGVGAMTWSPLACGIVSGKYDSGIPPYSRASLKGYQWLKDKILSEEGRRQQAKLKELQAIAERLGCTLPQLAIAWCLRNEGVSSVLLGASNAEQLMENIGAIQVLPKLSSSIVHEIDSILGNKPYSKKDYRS
# [5] = molecular target: Voltage-gated potassium channel subunit beta-2 (Rattus norvegicus) (UniProt P62483); assay: enhancers of rat Kvbeta2 NADPH turnover – biochemical, NADPH fluorescence, primary screen (AID 623); conditions: Recombinant KvBeta, NADPH fluorescence decrease slope, 10 min; at 10 µM; stronger effect = lower value;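 also: fluorescence intensity change per second fitted from 20 to 320 s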
# [6] = molecular target: Alpha-2C adrenergic receptor (Homo sapiens) (UniProt P18825); assay: compounds altering alpha2C-coupled GIRK flux – cell-based, HEK293 alpha2C/GIRK1/2, thallium flux, primary screen (AID 624;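 active = fluorescence slope after compound addition differing from the mean of all screened samples at 99.7% confidence, in either direction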;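 also: slope of fluorescence ratio to pre-addition baseline per second over 15 to 24 s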); conditions: thallium flux BTC fluorescence, at 10 µM, actives lie on both sides
# Chain of Alpha-2C adrenergic receptor (Homo sapiens) (P18825 whole entry, looked up): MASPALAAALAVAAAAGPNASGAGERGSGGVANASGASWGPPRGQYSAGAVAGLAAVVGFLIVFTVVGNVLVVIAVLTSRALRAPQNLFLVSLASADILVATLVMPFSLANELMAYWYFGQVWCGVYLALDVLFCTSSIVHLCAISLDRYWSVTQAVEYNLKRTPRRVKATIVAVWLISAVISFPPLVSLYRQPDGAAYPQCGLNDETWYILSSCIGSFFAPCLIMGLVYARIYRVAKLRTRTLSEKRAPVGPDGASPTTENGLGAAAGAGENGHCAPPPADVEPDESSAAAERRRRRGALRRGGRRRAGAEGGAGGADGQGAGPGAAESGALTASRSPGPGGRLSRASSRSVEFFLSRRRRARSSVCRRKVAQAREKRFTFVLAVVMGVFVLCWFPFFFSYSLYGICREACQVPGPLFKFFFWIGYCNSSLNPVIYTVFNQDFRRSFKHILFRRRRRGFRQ
# [7] = blockers of RIG-like receptor reporter activation – cell-based, Sendai virus stimulus, luciferase, 10K MLSCN set, TLR/RLR signaling modifier project, primary screen (AID 602276;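 active = inhibition at or above 50% at 10 µM; inactive = inhibition below 50%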;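 also: firefly luciferase from ISG56 promoter only with Renilla not read in this screen; 0% = Sendai virus plus DMSO and 100% = medium plus DMSO without virus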); conditions: HEK293 RL24 IRF3 luciferase reporter, at 10 µM, stronger effect = higher value
# [8] = TLR3 IRF3 reporter activation blockers – cell-based, poly I:C stimulus, luciferase, 10K MLSCN set, primary screen (AID 602277;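 active = inhibition of the reporter signal at or above 50%; inactive = inhibition below 50%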); conditions: HEK293-TLR3 RL24 IRF3 luciferase reporter, at 10 µM, stronger effect = higher value
SMILES,cell count [1],inhibition [1],inhibition of aggregation [2],nuclei count [2] [%],inhibition [3],nuclei count [3] [%],fluorescence slope [4],NADPH fluorescence slope [5],slope [6],inhibition [7],inhibition [8]
CC1CCc2c(sc3c2C2=NS(=O)(=O)CCN2C=N3)C1 (stereo not drawn),188,2.9% (inactive),2.7% (inactive),87.1,-5.5% (inactive),108,-0.582 (inactive),-6.8e-05 (inactive),0.00732 (inactive),11.9% (inactive),33.3% (inactive)
COc1ccc(/C=N/O)cc1COc1ccc(NC(C)=O)cc1,667,9.6% (inactive),-10.6% (inactive),113,-30.3% (inactive),64.4,-0.589 (inactive),-1.6e-05 (inactive),0.00667 (inactive),6.34% (inactive),10.2% (inactive)
CC1=C(C(=O)OC(C)C)C(c2cccc(F)c2)n2ncnc2N1 (stereo not drawn),752,0% (inactive),19% (inactive),95.5,-76.3% (inactive),114,-0.6 (inactive),1.6e-05 (inactive),0.00586 (inactive),-7.13% (inactive),22.1% (inactive)
CCN(CC)C(=O)Oc1ccc(NC(C)=O)cc1,383,2.1% (inactive),1.1% (inactive),99.8,-27.3% (inactive),102,-0.431 (inactive),-6.8e-05 (inactive),0.00611 (inactive),-1% (inactive),23% (inactive)
O=C(COc1ccccc1)Nc1ccccc1N1CCN(c2ccccc2)CC1,672,10.8% (inactive),-7.4% (inactive),84.2,-71.5% (inactive),110,-0.609 (inactive),-3.5e-05 (inactive),0.00412 (inactive),16.7% (inactive),3.18% (inactive)
CC(C)(C)C1=Nn2c(nnc2-c2n[nH]c3c2CCC3)SC1,385,6% (inactive),-24.6% (inactive),100,-30.7% (inactive),87.6,-0.521 (inactive),-1.7e-07 (inactive),0.00435 (inactive),14.9% (inactive),15.7% (inactive)
COCCn1c(C)c(C(=O)O)sc1=S,279,3.8% (inactive),8.1% (inactive),86.9,-4.7% (inactive),104,-0.416 (inactive),5e-06 (inactive),0.00261 (inactive),9.55% (inactive),-6.08% (inactive)
Nc1nnc(-c2cn(-c3ccccc3)nc2-c2ccccc2)o1,523,-12.5% (inactive),-7.1% (inactive),90.3,-16.3% (inactive),113,-0.481 (inactive),1.3e-05 (inactive),0.00498 (inactive),-22.2% (inactive),-23.6% (inactive)
CCN1CCN(c2nc(C)nc3c2sc(=S)n3C)CC1,640,-4.8% (inactive),7.2% (inactive),82.9,-24.6% (inactive),109,-0.587 (inactive),-2.8e-05 (inactive),0.00433 (inactive),-3.52% (inactive),18% (inactive)
CCCN1C(=O)c2cc(C(=O)O)ccc2C1O (stereo not drawn),817,8.1% (inactive),21.4% (inactive),103,-95.2% (inactive),118,-0.514 (inactive),-2.2e-05 (inactive),0.00732 (inactive),4.49% (inactive),13.6% (inactive)
CCOc1ccccc1N(CC(=O)N1CCCCCC1)S(C)(=O)=O,358,-10% (inactive),-1.2% (inactive),117,-83.5% (inactive),117,-0.447 (inactive),-1.3e-05 (inactive),0.00598 (inactive),9.48% (inactive),19.4% (inactive)
COCCSc1nnc(NC(=O)CSCc2ccccc2)s1,524,-14.6% (inactive),3.8% (inactive),112,-31.2% (inactive),89.4,-0.528 (inactive),-3.2e-05 (inactive),0.00459 (inactive),19% (inactive),26.7% (inactive)
CCc1cc2c(=O)c(-c3nc4ccccc4[nH]3)coc2c(CN2CCC(C)CC2)c1O,708,-7.9% (inactive),11.5% (inactive),102,15.3% (inactive),107,-0.552 (inactive),-3.1e-05 (inactive),0.00554 (inactive),7.38% (inactive),5.36% (inactive)
COc1ccc2cc(CN(Cc3ccco3)C(c3nnnn3C3CCCCC3)C(C)C)c(=O)[nH]c2c1 (stereo not drawn),325,1.6% (inactive),2.5% (inactive),119,-147% (inactive),125,-0.451 (inactive),5.5e-07 (inactive),0.00859 (inactive),11.1% (inactive),-3.61% (inactive)
O=C(OCN1C(=O)c2ccccc2C1=O)c1ccc2c(=O)n3c(nc2c1)CCC3,380,-26.1% (inactive),29.8% (inactive),79.3,74.4% (inactive),96.4,-0.581 (inactive),-6.9e-05 (inactive),0.00527 (inactive),5.92% (inactive),16.5% (inactive)
Cc1cc(S(=O)(=O)N2CCN(c3ccccc3C)CC2)ccc1F,651,-8.1% (inactive),-13.5% (inactive),103,-131% (inactive),125,-0.462 (inactive),1.6e-05 (inactive),0.00665 (inactive),14.2% (inactive),28.2% (inactive)
Cn1c(SCC(=O)c2ccc(-c3ccccc3)cc2)nnc1-c1ccco1,248,4.3% (inactive),5.3% (inactive),67.6,-7.1% (inactive),118,-0.516 (inactive),-5.4e-05 (inactive),0.0027 (inactive),3.76% (inactive),1.41% (inactive)
COC(=O)c1ccnc(/C=N/O)c1,715,-2% (inactive),-19.8% (inactive),112,11.2% (inactive),108,-0.578 (inactive),-2e-05 (inactive),0.00558 (inactive),15.5% (inactive),19.8% (inactive)
CN(Cc1cccs1)CC(O)COCc1ccco1 (stereo not drawn),407,6% (inactive),-40.7% (inactive),116,-28.9% (inactive),113,-0.591 (inactive),-4.7e-05 (inactive),0.00778 (inactive),11.5% (inactive),23.9% (inactive)
CCOc1ccccc1OCCn1nnc2ccccc21,312,-0.2% (inactive),-1.3% (inactive),114,-6.1% (inactive),109,-0.443 (inactive),-5.5e-05 (inactive),0.0043 (inactive),1.2% (inactive),-3.68% (inactive)
Cc1[nH]nc2c1C(C1CC=CCC1)C(C#N)=C(N)O2 (stereo not drawn),424,6.7% (inactive),-6.7% (inactive),99.5,-127% (inactive),117,-0.459 (inactive),8.5e-06 (inactive),0.00356 (inactive),-0.754% (inactive),40.2% (inactive)
O=C(Oc1ccc(Cl)cc1N1C(=O)CCC1=O)c1ccco1,331,-4.2% (inactive),-31.4% (inactive),114,-182% (inactive),134,-0.463 (inactive),-1.4e-05 (inactive),0.00607 (inactive),7.34% (inactive),31.5% (inactive)
CCC(=O)c1ccc(OC(=O)c2ccc(Br)o2)cc1,354,6.8% (inactive),-19.7% (inactive),99.8,-84.3% (inactive),112,-0.605 (inactive),-3e-05 (inactive),0.00383 (inactive),10.9% (inactive),9.67% (inactive)
CCOc1ccc2cc(C#N)c(SCC(=O)N3CCC(C)CC3)nc2c1,447,0.5% (inactive),6% (inactive),107,-92.8% (inactive),138,-0.242 (inactive),2.6e-06 (inactive),0.00566 (inactive),18.2% (inactive),7.14% (inactive)
CCCCOCCCNC(=O)COc1ccccc1,360,-3.4% (inactive),-12.1% (inactive),113,-3.5% (inactive),114,-0.398 (inactive),-6.8e-05 (inactive),0.00485 (inactive),17.8% (inactive),29.4% (inactive)
CC(=O)c1c(C)[nH]c(C(=O)OCc2nnc(-c3ccccc3)o2)c1C,757,-7.8% (inactive),-14.5% (inactive),122,-43.7% (inactive),110,-0.639 (inactive),4.8e-05 (inactive),0.00623 (inactive),14.6% (inactive),12.4% (inactive)
Cc1n[nH]c(C)c1N1C(=O)c2cccc3cc(Br)cc(c23)C1=O,476,5.9% (inactive),-9.9% (inactive),103,-36.7% (inactive),123,-0.375 (inactive),-7.7e-05 (inactive),0.00408 (inactive),1.78% (inactive),27.1% (inactive)
CC(=O)c1c(OC(=O)c2ccco2)c2ccccc2n1C,386,1% (inactive),15.7% (inactive),72.8,-81.6% (inactive),101,-0.367 (inactive),-1.2e-05 (inactive),0.00641 (inactive),12% (inactive),1.24% (inactive)
